HP1b binding inh = HP1-beta chromodomain-methylated histone interaction inhibition; P83916; AlphaScreen HP1-beta / biotin-H3K9me3 peptide binding; Potency, µM (highest dose often 114 µM), for the others: at the highest dose activity change, negative = inhibition, most hits filed as inhibitors; 390,000 compounds, 0.56% hits; AID 540317; further: nearly all actives have a fitted effect of over 70% in size
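AlphaScreen: HP1-beta (50 nM) preformed 30 min with biotin-H3(1-18)K9me3 peptide (50 nM) in PBS pH 7.4, 0.01% Tween-20. Compound added for 30 min at RT, then streptavidin donor/nickel chelate acceptor beads (10 ug/mL) for 30 min.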
G9a inh = blocks human histone lysine methyltransferase G9a; G9a H3K9 monomethylation, AlphaScreen, 2 h; 350,000 compounds, 8.8% hits; Q96KQ7; Potency, µM (titrated, usually from 102 µM), without a hit: top-dose activity, negative = inhibition, hits mostly inhibitors; further: on the % scale 0 is the no-effect control and ±100 the full control effect; nearly all actives have a fitted effect of over 75% in size
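Methyltransferase reactions run at room temperature for 2 h (20 nM enzyme, 500 nM biotin-H3K9 peptide, 20 uM SAM) after a 15 min compound preincubation; product detected by AlphaScreen beads and anti-H3K9me1 antibody.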
BAZ2B inh = BAZ2B (human) inhibition | Q9UIF8 | AlphaScreen BAZ2B-H3K14Ac peptide displacement | Potency, µM (top dose mostly 114 µM), for the others: top-dose activity change, negative = inhibition, actives largely listed as inhibitors | 360,000 compounds, 4.4% hits | AID 504333; further: on the % scale 0 is the no-effect control and ±100 the full control effect; nearly all actives have a fitted effect of over 60% in size
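BAZ2B (50 nM) with biotin-H3(5-23)K14Ac peptide (50 nM) in PBS pH 7.4, 0.01% Tween-20, preformed 30 min, then compound 30 min at room temperature; top concentration 110uM. AlphaScreen streptavidin donor/nickel chelate acceptor beads (10 ug/mL final), 20 min dark, signal read.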
JMJD2A Tudor inh = inhibitors of human JMJD2A Tudor domain | AlphaScreen JMJD2A-Tudor / H3K4me3 peptide binding | Potency, µM (top dose mostly 114 µM), without a hit: at the top dose activity change, negative = inhibition, hits mostly inhibitors | 390,000 compounds, 4.4% hits | AID 504339; further: on the % scale 0 is the no-effect control and ±100 the full control effect; nearly all actives have a fitted effect of over 50% in size
GLS inhibitor = blocks human kidney-isoform glutaminase activity | O94925 | GLS enzymatic activity, qHTS titration | Potency, µM (series often up to 45.5 µM), without a hit: at the highest dose activity change, negative = inhibition, usual class: inhibitors | 410,000 compounds, 0.21% hits; further: on the % scale 0 is the no-effect control and ±100 the full control effect
Target sequence (O94925 whole entry, looked up, canonical isoform): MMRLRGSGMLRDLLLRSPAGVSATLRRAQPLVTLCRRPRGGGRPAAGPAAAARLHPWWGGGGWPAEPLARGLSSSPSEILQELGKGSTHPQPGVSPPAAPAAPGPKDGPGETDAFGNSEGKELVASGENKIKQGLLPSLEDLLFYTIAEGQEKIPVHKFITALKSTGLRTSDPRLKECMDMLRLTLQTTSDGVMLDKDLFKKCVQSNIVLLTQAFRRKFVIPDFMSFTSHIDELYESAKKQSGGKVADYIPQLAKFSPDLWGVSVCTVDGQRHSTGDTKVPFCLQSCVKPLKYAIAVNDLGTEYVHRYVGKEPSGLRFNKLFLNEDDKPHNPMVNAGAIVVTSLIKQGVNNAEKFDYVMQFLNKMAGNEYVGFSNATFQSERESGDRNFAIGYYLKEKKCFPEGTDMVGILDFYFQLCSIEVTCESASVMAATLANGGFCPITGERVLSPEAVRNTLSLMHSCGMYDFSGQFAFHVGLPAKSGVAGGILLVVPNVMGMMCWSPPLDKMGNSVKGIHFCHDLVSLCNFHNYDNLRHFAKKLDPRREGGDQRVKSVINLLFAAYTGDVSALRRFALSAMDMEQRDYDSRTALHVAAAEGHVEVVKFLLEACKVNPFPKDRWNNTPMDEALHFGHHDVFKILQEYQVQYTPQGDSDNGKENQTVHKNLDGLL
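hKGA in 45 mM KH2PO4 (pH 8.2), 0.02% Tween-20 with compound, then 1mM L-Glutamine (stock as added) plus glutamate oxidase/HRP/Amplex red coupling mix. Fluorescence read initially and after 30 min at RT; signal change reflects glutamate formation.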
L3MBTL1 block = blocks human L3MBTL1 | Q9Y468 | AlphaScreen L3MBTL1–H3K9me1 peptide binding | Potency, µM (top dose mostly 57.1 µM), for the others: top-dose activity, negative = inhibition, usual class: inhibitors | 230,000 compounds, 0.66% hits | AID 485360; further: on the % scale 0 is the no-effect control and ±100 the full control effect; nearly all actives have a fitted effect of over 60% in size
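Read-out is AlphaScreen signal from streptavidin donor and nickel chelate acceptor beads (10 ug/mL final each) bridging L3MBTL1 (50 nM) and biotinylated K9-monomethylated H3(1-15) peptide (75 nM), after 30 min compound exposure at room temperature.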
An asterisk follows results filed as active; ? = inconclusive; / = no result given; ! = repeats disagree; [ ] = another dose, or the depositor's remark. This is a sample that favours compounds with a hit; in the whole collection about 10% have one here. The call rests on the fitted dose curve; in most records, active means well fitted curve in the direction sought with a large enough effect; inconclusive means small, poorly fitted or top-dose-only effect, or another doubt; inactive means no such curve, though single readings can be large; an effect the other way counts as inactive or inconclusive. Potency means the concentration at half of the fitted maximal effect.

SMILES	HP1b binding inh	G9a inh	BAZ2B inh	JMJD2A Tudor inh	GLS inhibitor	L3MBTL1 block
Cc1ccc(C)n1-c1sc2c(c1C(=O)O)CCCC2	?	44.7µM*	?	22.4µM*	6.3%	?
CC(C)c1ccc(NC(=O)c2cccnc2)cc1	106.8%	7.4%[59 µM]	/	-6.4%	0.4%	-1.5%
CCCc1cc(=O)n2[nH]c(-c3ccc(OC)cc3)nc2n1	42.8%	-10.4%	-2.2%	6.6%	4.2%	/
CCCCOc1ccc(C(=O)NCC2(N3CCN(C)CC3)CCCCC2)cc1	23.0%	-37.6%[59 µM]	-11.9%	-15.9%	1.3%	/
O=C(C[n+]1ccccc1)N/N=C/c1ccc(Cl)c(Cl)c1	10.1%	-6.7%	50.1µM*	22.4µM*	-16.7%	/
COc1cccc(-n2c(SC)nnc2-c2cnccn2)c1	22.1%	-9.9%[59 µM]	-18.5%	-1.3%	-4.7%	3.2%
CC1Cc2ccccc2N1C(=S)Nc1cccc(S(=O)(=O)N(C)C)c1 (stereo not given)	13.6%	39.8µM*	-20.9%	-34.9%	14.1%	7.4%
O=C(c1ccc2c(c1)N(Cc1ccc(Cl)cc1)C(=O)c1ccccc1S2=O)N1CCC(Cc2ccccc2)CC1 (stereo not given)	7.6%	-10.7%[59 µM]	?	-23.2%	9.1%	/
Cc1c(CNCCCc2ccccc2)c(C(=O)O)c(C)n1Cc1cccc(Cl)c1	-35.8%	-28.4%[59 µM]	-28.9%	?	12.6%	/
NS(=O)(=O)c1ccc(NC(=S)NC(=O)C2CCCC2)cc1	34.1%	70.8µM*	-23.1%	-13.8%	-4.8%	/
Cc1ccc(/C=C2/C(=O)ON=C2c2ccccc2)o1	?	12.6µM*	28.2µM*	79.4µM*	?	-11.9%
O=C(Nc1ccc(-n2nncc2-c2ccco2)cc1)c1cccc(F)c1	-22.3%	44.7µM*	?	-35.3%	7.4%	-10.1%
CC(C)c1nnc(NC(=O)CCS(=O)(=O)Cc2ccccc2)s1	-16.5%	28.2µM*	-0.3%	1.4%	13.9%	/
Cc1sc(/C=C2\C(=O)ON=C2c2ccccc2)cc1Br	/	13.0%[59 µM]	-7.8%	/	/	8.4%
Cc1cc(C)cc(N(CC(=O)NCc2ccco2)C(=O)CCC(=O)Nc2ccccn2)c1	?	-14.0%	-9.8%	-13.8%	0.9%	-3.6%
Cc1cccc(CC(=O)N2CC(=O)Nc3ccc(Br)cc3C2c2ccc(F)cc2)c1 (stereo not given)	1.6%	?	-14.6%	-28.3%	4.0%	/
COc1ccc(-c2cc(C3C4C=CCCC4(C)C(=O)N3Cc3ccccc3)ccc2F)cc1 (stereo not given)	15.5%	/	/	-21.4%	/	/
COc1ccc(NC(=O)c2oc3ccccc3c2NC(=O)C23CC4CC(CC(C4)C2)C3)c(OC)c1	24.6%	9.1%[59 µM]	-15.8%	-15.2%	-7.8%	/
O=C(Nc1ccc(N2CCN(C(=O)c3ccccc3)CC2)c(Cl)c1)c1ccc(Br)o1	32.6%	44.7µM*	-34.8%	-25.0%	-3.4%	-9.6%
C=CCNC1=C(Cl)C(=O)N(Cc2ccccc2)C1=O	113.6%	44.2%	73.2%	62.8%	2.6%	/
CCN1CCN(c2ccc(S(=O)(=O)N3CCOCC3)cc2NC(=O)c2cc(Cl)nc3ccccc23)CC1	13.4%	44.7µM*	4.1%	-6.9%	2.5%	-3.3%
COc1cc(OC)c(NS(=O)(=O)c2cc(-c3cnc(C)o3)ccc2OC)cc1Cl	21.0%	-1.2%[12.7 µM]	-36.3%	-18.9%	1.4%	/
CCSc1nnc(NC(=O)CSc2sc3c(O)cc(=O)[nH]c3c2C#N)s1	-37.7%	?	79.4µM*	?	20.0%	/
CCOC(=O)CSc1nc2c(c(=O)[nH]c(=O)n2C)n1C/C=C(/C)Cl	-26.0%	14.1µM*	5.8%	-17.9%	-1.4%	3.6%
COC(=O)C1=C(C)OC(N)=C(C#N)C1c1ccccc1 (stereo not given)	62.3%	-4.9%[2.33 µM]	0.8%	-8.4%[57.1 µM]	4.8%	/
SMILES	HP1b binding inh	G9a inh	BAZ2B inh	JMJD2A Tudor inh	GLS inhibitor	L3MBTL1 block
CC(C)(C)OC(=O)N1CCC[C@H]1C(=O)NCc1ccc(Cl)cc1Cl	-4.5%	0.1%	-3.0%	44.7µM*	-17.0%	21.6%
CCOC(=O)c1cc(C#N)c(SCC(N)=O)[nH]c1=O	31.3%	12.6µM*	-11.2%	-12.6%	2.0%	-16.3%
N#Cc1c(NC(=S)NC(=O)c2ccccc2)sc2c1CCCC2	8.2%	8.91µM*	4.6%	?	11.5%	-6.1%
CC[C@]1(c2ccccc2)C(=O)N(C(=O)OC)N1C(=O)OC	37.7%	/	0.7%	-19.4%	33.4%	17.0%
Cc1nnc(SCC(=O)Nc2ccc(N(C)C)cc2)[nH]c1=O	-12.0%	?	?	-35.4%	25.6%	/
Cc1ccc(S(=O)(=O)NC(=O)c2ccc(-c3ccc(-c4ccccc4)cc3)o2)c(C)c1	/	39.8µM*	?	/	/	-9.6%
CCc1cccc(NC(=O)Nc2csc3c2CCCC3)c1	70.7%	32.5%[59 µM]	16.6%	-18.9%	-5.6%	/
CCCCOc1ccc(CSc2n[nH]c(C)n2)cc1	41.1%	28.2µM*	-4.2%	-17.2%	-2.0%	5.2%
CC(=O)Oc1ccc(N2C(=O)[C@@H]3[C@H](C2=O)[C@H]2c4ccccc4C=NN2[C@@H]3C(C)=O)cc1	23.5%	?	-3.9%	-7.6%	-3.1%	-5.0%
Cc1ccccc1Nc1c(-c2ccc(Cl)cc2)nc2c(C)cccn12	4.7%	-26.9%[59 µM]	-3.7%	-11.0%	-2.2%	/
CCSc1ncc(Cl)c(C(=O)Nc2ccc(S(=O)(=O)N3CCCCC3)cc2)n1	19.4%	-30.6%[59 µM]	-17.5%	-25.0%	-2.4%	/
O=C(C[n+]1cn(C(F)F)c2ccccc21)c1ccc(Br)cc1	40.3%	-7.1%[59 µM]	50.1µM*	-22.1%	-15.5%	-14.1%
CCOc1ccc(CN2C(=O)c3ccccc3Sc3ccc(C(=O)NCc4ccc(C)cc4)cc32)cc1	31.2%	1.8%[59 µM]	/	-11.7%	2.8%	/
O=C(NCc1ccccn1)C(=O)N/N=C/c1ccccc1O	53.0%	47.8%[59 µM]	39.8µM*	25.1µM*	-10.3%	/
CCc1ccc(CNC(=O)CCn2c(=O)c3cccn3c3ccc(F)cc32)cc1	43.4%	-11.3%[59 µM]	-7.4%	-13.5%	7.7%	/
CCN(CC)c1ccc(/C=N/NC(=O)c2c(Cl)cnn2C)c(O)c1	43.2%	-3.4%[59 µM]	79.4µM*	-33.2%	7.3%	?
COc1ccc(-n2c(-c3ccc(Cl)cc3Cl)n[nH]c2=S)c(OC)c1	4.4%	/	-31.3%	12.6µM*	11.2µM*	-8.1%
O=C(Nc1ccncc1)C1C(=O)c2ccccc2N(Cc2ccccc2)C1=O (stereo not given)	0.4%	/	/	-22.7%	/	/
